Screening results deposited in PubChem by several laboratories.
CYP2C9 inhib: human CYP2C9 inhibition; inhibition, % at 5 µM; 20% of 96,000 active; CYP2C9 Supersomes, luciferin-H conversion, luminescence; P11712;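 active means blocking of liver enzyme CYP2C9 beyond about 50% at 5 µM, limit read from the data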
Pyk2 oligo antag: antagonists of human Pyk2 oligomerization | AID 1347419 | 0.83% of 99,000 active | Q14289 | Q293 cells, Pyk2 FERM NanoBiT luminescence; active compounds read low | z-score (the deposit names both 25 µM and 10 µM);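 active means Z-score of -3 or lower, scaled per plate to the spread of control and sample wells; inactive means z-score above -3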;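 further: negative z-score means lost luminescence so less FERM oligomerization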
CYP2C19 inh: inhibitors of human CYP2C19 | P33261 | CYP2C19 Supersomes, luciferin-H EGE luminescence, 30 min | inhibition, % at 5 µM | 21% of 96,000 active;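 active means CYP2C19 inhibition above a set limit at 5 µM in the primary screen, cut at about 50% in these data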;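 further: plate controls were negative control wells for no effect and 2.5 mM tranylcypromine positive control for full effect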
Cav3 T inh: blocks human Cav3.2 T-type calcium channel. Cav3.2-expressing cells, Fluo-4 calcium fluorescence FDSS; active compounds read low. B-score at 10 µM. 4% of 100,000 active. AID 449739;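 active means single-dose well whose peak fluorescence ratio is a statistical outlier from its plate by either plate-standardised score or position-corrected B-score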
CYP2C9 activ: increases human cytochrome P450 2C9 activity; P11712; recombinant CYP2C9, luciferin-H conversion, luminescence; active compounds read high; factor 1 = untreated enzyme, 0 = blocked; activation factor at 5 µM; 1.4% of 96,000 active; AID 1024;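 active means activation factor of 2 or more for CYP2C9 at a 5 µM dose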;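 further: 0 = sulfaphenazole-blocked wells and 1 = vehicle-only wells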
CYP2C19 activ: activators of human cytochrome P450 2C19. P33261. 96,000 tested, under 10 active. activation factor at 5 µM. recombinant CYP2C19, luciferin-H EGE luminescence; active compounds read high; 0 = fully inhibited enzyme, 1 = untreated enzyme. AID 1025;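 active means activation factor of at least 2 at 5 µM in the primary screen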;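 further: 0 = wells with 2.5 mM tranylcypromine and 1 = vehicle-only wells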
* hit, by the source's call; · = no result given. The list is not random: actives were taken first. Their share in the collection is about 27%.

SMILES	CYP2C9 inhib	Pyk2 oligo antag	CYP2C19 inh	Cav3 T inh	CYP2C9 activ	CYP2C19 activ
CCNCc1cc(OCC)c(OCC(=O)NCCc2ccccc2)cc1Cl	19.4	0.68	88.0*	1.21	0.8	0.1
CCCc1nc(N)c(C#N)c(-c2ccco2)c1CC	50.1*	0.06	58.6*	-1.59	0.5	0.4
CC(C)[C@@H]1C=C(C(=O)O)O[C@H](OCCCCO)C1	·	·	·	1.3	·	·
Cc1c2cnn(-c3ccccc3)c(=O)c2c(C)n1CCCC(=O)N1CCN(c2ncccn2)CC1	36.1	0.58	40.9	5.47*	0.6	0.6
COc1ccc(CCn2nnnc2C(CC(C)C)N2CCC(C(N)=O)CC2)cc1OC (stereo not drawn)	-4.0	0.49	-6.1	0.204	1	1.1
Cn1c(-n2c(CCN3C(=O)c4ccccc4C3=O)nc3ccccc3c2=O)nc2ccccc21	92.4*	·	86.7*	·	0.1	0.1
Cc1ccccc1C1CC(c2ccccc2OC(F)F)Nc2ncnn21 (stereo not drawn)	59.7*	-0.24	75.1*	-4.12*	0.4	0.2
Cc1c(C(=O)Nc2ccncc2)sc2nc(-c3ccccc3)cn12	79.2*	·	47.0	0.325	0.2	0.5
COC(=O)CN(c1cccc(F)c1)S(C)(=O)=O	7.6	0.32	0.4	-0.137	0.9	1
CCOc1ccccc1N=c1oc2cc(O)ccc2cc1C(=O)NCC1CCCO1 (stereo not drawn)	53.4*	0.21	1.8	0.474	0.5	1
C=CCn1c(SCC(=O)NCc2ccc3c(c2)OCO3)nnc1C1CCCCC1	57.8*	0.79	52.7*	0.0294	0.4	0.5
O=C(Nc1ccc2c(c1)CCC2)C1COc2ccccc2O1 (stereo not drawn)	-1.3	-0.51	95.4*	-3.17	1	0
COC(=O)C1C(=O)NC(SC)=C(C#N)C1c1ccccc1F (stereo not drawn)	·	-0.7	·	-0.0102	·	·
CCN(CC)S(=O)(=O)c1ccc(-c2nnc(SCC(=O)N3CCOCC3)o2)cc1	32.3	-0.82	21.0	-1.09	0.7	0.8
O=C(Nc1ccc(Cc2ccncc2)cc1)C1CC1	88.7*	0.41	84.0*	-1.18	0.1	0.2
CS(=O)(=O)N(CCc1ccccc1)CC(=O)NCc1ccccn1	18.4	-0.07	35.8	0.673	0.8	0.6
Cc1nnc(SCc2cc(=O)[nH]c(N3CCCCC3)n2)s1	·	-0.28	·	-0.063	·	·
CCCSc1nnc(C(C)C)n1N	-11.3	0.6	-15.0	-0.656	1.1	1.1
O=C(NCCc1ccccc1)c1ccc2nc(-c3ccco3)c(-c3ccco3)nc2c1	97.9*	-0.4	93.6*	-10.8*	0	0.1
Cc1ccc(C)c(NC(=S)NNC(=O)c2csc(C(C)C)c2)c1	·	-0.51	·	-3.87	·	·
O=C(CN1CCC(n2nnc3cc(F)ccc32)CC1)Nc1ccccc1N1CCOCC1	85.4*	-0.75	96.3*	-0.608	0.1	0
COc1ccccc1N1CCN(C(=O)c2nn(-c3ccccc3OC)c(=O)c3ccccc23)CC1	57.8*	-1.71	49.3	·	0.4	0.5
COC(=O)Nc1ccc(OC)c(OC)c1	10.1	-0.15	9.2	-0.315	0.9	0.9
COc1ccc(CC(=O)Nc2ccc(/C(C)=N/NC(=O)c3cccc([N+](=O)[O-])c3)cc2)cc1	1.9	0.51	-4.7	0.74	1	1
Cc1ccc(Nc2nc(CSc3nnnn3C)cs2)cc1	-177.1	-0.2	70.0*	0.111	2.8*	0.3
CSc1nnc2c(n1)OC(C)N(C(=O)c1ccccc1)c1ccccc1-2 (stereo not drawn)	53.9*	-0.04	23.8	-0.344	0.5	0.8
O=C(COc1ccc(S(=O)(=O)N2CCCCC2)cc1)NC1CCCCC1	72.1*	1.06	33.2	0.0251	0.3	0.7
Cc1cc(C)c(C#N)c(SCS(=O)Cc2ccccc2)n1 (stereo not drawn)	23.2	-1.82	68.4*	-0.448	0.8	0.3
NS(=O)(=O)c1ccc(NC(=O)Cn2ncc3c2-c2ccccc2OC3)cc1	35.2	·	-15.0	0.0175	0.6	1.1
